This is part of a sample that, as a whole, favours compounds with a hit. Of some 83,000 tested, about 20% had one in any assay.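 Percent growth is the endpoint: 0 to 100 indicates growth inhibition (40 means 60% inhibition), 0 means no net growth, and negative values indicate cell death.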 Active and inactive are the calls of the source. Rule for the calls: active = growth percent below 10; inactive = the rest.
The molecules below were run on UACC-62 melanoma (assay: NCI-60 one-dose screen, 48 h (100 = growth as untreated, 0 = no growth, -100 = all killed)). Conditions: 10 µM unless noted.
In the case of `CCOC(=O)c1c(-c2ccccc2)n2c(=O)cc(C)c3c(O)c(O)cc1c32`, the growth was 69.4% (inactive). In the case of `CCOC(=O)c1n[nH]n2c1nc(=O)c1cnn(C)c12`, the growth was 106% (inactive). In the case of `COc1cccc(/C=C/C(=O)c2cc3c(N)c(C(=O)Nc4cccc(Cl)c4C)sc3nc2C)c1`, the growth was 1.73% (active). In the case of `COc1ccc2cc(-c3ccc(-c4ccc(C(=N)N)s4)s3)ccc2c1`, the growth was -16.3% (active). For `O=C1NC(=C(Cl)Cl)/C(=N/S(=O)(=O)NCCc2c[nH]c3ccccc23)N1`, the growth was 61.2% (inactive). In the case of `CC[C@]12C=CCN3CC[C@@]4(c5ccc(OC)cc5N(C)[C@H]4[C@@](O)(C(=O)OC)[C@@H]1OC(=O)CCCN1CCOCC1)[C@@H]32`, the growth was 97.6% (inactive). `Nc1ccc([N+](=O)[O-])cc1N=C/C=C/c1ccccc1` was tested, and the growth was 63.2% (inactive). `Cc1nc2sc(C(=O)Nc3ccc(Cl)cc3)c(N)c2cc1C(O)c1ccccc1` (stereo not given) was tested, and the growth was 17.7% (inactive). `S=c1[nH]c2cc(Cl)ccc2o1` was tested, and the growth was 96.6% (inactive). `CN(C)c1ccc(/C=C2/C=C(c3ccccc3)OC2=O)cc1` was tested, and the growth was 92.6% (inactive). For `COc1ccc(-c2ccc(=O)oc2C#Cc2cc(OC)c(OC)c(OC)c2)cc1O`, the growth was 14.8% (inactive). For `C#Cc1cccc(Nc2nc3ccc([N+](=O)[O-])cc3nc2Nc2cccc(C#C)c2)c1`, the growth was -39.3% (active). `CC(C(=O)O)n1c(O)c(C=Nc2cccnc2)sc1=S` (stereo not given) was tested, and the growth was 88.8% (inactive). In the case of `O=C(/C=C/c1ccc(Br)cc1)c1ccc(-n2cc(CN3CCN(c4cc5c(cc4F)c(=O)c(C(=O)O)cn5C4CC4)CC3)nn2)cc1`, the growth was 83% (inactive). `Cn1cccc1/C=C1\C(=O)Nc2ccccc21` was tested, and the growth was 90.6% (inactive). For `O=C1N[C@@H]2[C@@H](O)[C@@H](O)[C@H](O)C[C@H]2c2cc3c(c(O)c21)OCCO3`, the growth was -13.3% (active). In the case of `Cc1ccc2[nH]c(-c3ccc(S(C)(=O)=O)cc3)c(/C=N/N=C(N)N)c2c1`, the growth was 41.5% (inactive). With `CCOC(=O)c1c(C)nc2c(c1N)CC(=O)N2Cc1cc(OC)c(OC)c(OC)c1` the growth was 51% (inactive). In the case of `COc1ccc2nc(SCC(=O)Nc3ccccc3C)[nH]c2c1`, the growth was 84.5% (inactive). In the case of `Cc1cc(C)cc(Nc2ccc([N+](=O)[O-])c(NCCN3CCOCC3)n2)c1`, the growth was 36.6% (inactive). In the case of `Cc1ccc(C)n1/C=C/n1c(C)ccc1C`, the growth was 98.8% (inactive). With `Oc1c(CN2CCCC2)cc(COCc2ccccc2)c2cccnc12` the growth was -19.9% (active). `CCc1cccc(Sc2cc(C(=O)N3Cc4ccc(OCCN(C)C)cc4C3)ccc2O)c1` was tested, and the growth was 66.5% (inactive). With `O=P(O)(O)OCC1OC(n2cnc3c(NCc4ccccc4)ncnc32)C(O)C1O` (stereo not given) the growth was 38.4% (inactive). In the case of `C=CCN=C(N)SCCCCCCSC(N)=NCC=C`, the growth was 87.5% (inactive). With `COc1ccc(Cn2cc(C(=O)N=Nc3c(O)[nH]c4c(Cl)cccc34)nn2)cc1` the growth was 102% (inactive). In the case of `O=C(Nc1ccccc1)c1sc(-c2ccccc2)cc1O`, the growth was 67% (inactive). `CS(=O)(=O)Nc1cc(-c2ccc3ncnc(Nc4ccc5c(cnn5Cc5cccnc5)c4)c3c2)cnc1Cl` was tested, and the growth was 25.9% (inactive). With `CC1(C)CC[C@]2(C(=O)O)CC[C@]3(C)C(=CC[C@@H]4[C@@]5(C)C[C@@H](Cc6cn([C@@H]7O[C@H](CO)[C@@H](O)[C@H](O)[C@H]7O)nn6)[C@H](O)C(C)(C)[C@@H]5CC[C@]43C)[C@@H]2C1` the growth was 93.2% (inactive). In the case of `CCN1C(=O)N(CC)C2C1NN=c1s/c(=C\c3ccccc3Br)c(=O)n12` (stereo not given), the growth was 24.5% (inactive). In the case of `Cc1ccc(Nc2nc(-c3ccc(F)cc3)c(C#N)c(=O)n2C)cc1`, the growth was 51.8% (inactive). With `N#Cc1c(N2CCOCC2)nc(=S)[nH]c1-c1ccccc1` the growth was 43.6% (inactive). In the case of `COc1cccc(/C=C/C(=O)c2cc3c(N)c(C(=O)Nc4ccccc4C)sc3nc2C)c1`, the growth was 33.6% (inactive). `COc1ccc(C2=NN(C(C)=O)C(c3ccc(Oc4ccnc5cc(Cl)ccc45)c(OC)c3)C2)cc1` (stereo not given) was tested, and the growth was 54.7% (inactive). For `CCOC(=O)C/C(=N\Nc1cc(=O)[nH]c2ccc(Cl)cc12)C(=O)OCC`, the growth was 92.5% (inactive). With `COC(=O)C1=C(C)NC(C)=C(C(=O)OCC(C)C)C1c1ccccc1[N+](=O)[O-]` (stereo not given) the growth was 48.7% (inactive). `Cc1ccc(S(=O)(=O)n2cc(C3C(Cl)C(=O)N3c3ccc(N4CCOCC4=O)cc3)c3ccccc32)cc1` (stereo not given) was tested, and the growth was 51.3% (inactive). With `CS(=O)(=O)Nc1cncc(-c2ccc3ncnc(Nc4ccc(F)c(Cl)c4)c3c2)c1` the growth was 34.6% (inactive). `N=C(N)c1ccc(-c2ccc(-c3ccc(F)cc3)s2)s1` was tested, and the growth was -67.9% (active). With `CCN(CC)c1ccc(/C=N/NC(=O)c2ccc(Nc3ccnc(C(F)(F)F)c3)cc2)c(O)c1` the growth was 5.86% (active).

What follows are molecules tested on LOX IMVI melanoma in the same assay as above. Conditions: 10 µM unless noted.
With `CCOC(=O)c1c(-c2ccccc2)n2c(=O)cc(C)c3c(O)c(O)cc1c32` the growth was 43% (inactive). In the case of `CCOC(=O)c1n[nH]n2c1nc(=O)c1cnn(C)c12`, the growth was 103% (inactive). With `COc1cccc(/C=C/C(=O)c2cc3c(N)c(C(=O)Nc4cccc(Cl)c4C)sc3nc2C)c1` the growth was -64.2% (active). In the case of `COc1ccc2cc(-c3ccc(-c4ccc(C(=N)N)s4)s3)ccc2c1`, the growth was -58.2% (active). With `O=C1NC(=C(Cl)Cl)/C(=N/S(=O)(=O)NCCc2c[nH]c3ccccc23)N1` the growth was 29.8% (inactive). With `CC[C@]12C=CCN3CC[C@@]4(c5ccc(OC)cc5N(C)[C@H]4[C@@](O)(C(=O)OC)[C@@H]1OC(=O)CCCN1CCOCC1)[C@@H]32` the growth was 110% (inactive). With `Nc1ccc([N+](=O)[O-])cc1N=C/C=C/c1ccccc1` the growth was 49% (inactive). With `Cc1nc2sc(C(=O)Nc3ccc(Cl)cc3)c(N)c2cc1C(O)c1ccccc1` (stereo not given) the growth was 33.4% (inactive). For `S=c1[nH]c2cc(Cl)ccc2o1`, the growth was 103% (inactive). `CN(C)c1ccc(/C=C2/C=C(c3ccccc3)OC2=O)cc1` was tested, and the growth was 98.8% (inactive). For `COc1ccc(-c2ccc(=O)oc2C#Cc2cc(OC)c(OC)c(OC)c2)cc1O`, the growth was 23.5% (inactive). `C#Cc1cccc(Nc2nc3ccc([N+](=O)[O-])cc3nc2Nc2cccc(C#C)c2)c1` was tested, and the growth was -93.2% (active). `CC(C(=O)O)n1c(O)c(C=Nc2cccnc2)sc1=S` (stereo not given) was tested, and the growth was 101% (inactive). With `O=C(/C=C/c1ccc(Br)cc1)c1ccc(-n2cc(CN3CCN(c4cc5c(cc4F)c(=O)c(C(=O)O)cn5C4CC4)CC3)nn2)cc1` the growth was 50.4% (inactive). In the case of `Cn1cccc1/C=C1\C(=O)Nc2ccccc21`, the growth was 87.2% (inactive). In the case of `O=C1N[C@@H]2[C@@H](O)[C@@H](O)[C@H](O)C[C@H]2c2cc3c(c(O)c21)OCCO3`, the growth was -41.1% (active). In the case of `Cc1ccc2[nH]c(-c3ccc(S(C)(=O)=O)cc3)c(/C=N/N=C(N)N)c2c1`, the growth was 47.3% (inactive). `CCOC(=O)c1c(C)nc2c(c1N)CC(=O)N2Cc1cc(OC)c(OC)c(OC)c1` was tested, and the growth was 48.5% (inactive). For `COc1ccc2nc(SCC(=O)Nc3ccccc3C)[nH]c2c1`, the growth was 95.6% (inactive). `Cc1cc(C)cc(Nc2ccc([N+](=O)[O-])c(NCCN3CCOCC3)n2)c1` was tested, and the growth was 15.7% (inactive). `Cc1ccc(C)n1/C=C/n1c(C)ccc1C` was tested, and the growth was 105% (inactive). `Oc1c(CN2CCCC2)cc(COCc2ccccc2)c2cccnc12` was tested, and the growth was 2.6% (active). `CCc1cccc(Sc2cc(C(=O)N3Cc4ccc(OCCN(C)C)cc4C3)ccc2O)c1` was tested, and the growth was 46.7% (inactive). With `O=P(O)(O)OCC1OC(n2cnc3c(NCc4ccccc4)ncnc32)C(O)C1O` (stereo not given) the growth was -8.76% (active). With `C=CCN=C(N)SCCCCCCSC(N)=NCC=C` the growth was 93.1% (inactive). With `COc1ccc(Cn2cc(C(=O)N=Nc3c(O)[nH]c4c(Cl)cccc34)nn2)cc1` the growth was 93.7% (inactive). `O=C(Nc1ccccc1)c1sc(-c2ccccc2)cc1O` was tested, and the growth was 109% (inactive). For `CS(=O)(=O)Nc1cc(-c2ccc3ncnc(Nc4ccc5c(cnn5Cc5cccnc5)c4)c3c2)cnc1Cl`, the growth was 39.2% (inactive). For `CC1(C)CC[C@]2(C(=O)O)CC[C@]3(C)C(=CC[C@@H]4[C@@]5(C)C[C@@H](Cc6cn([C@@H]7O[C@H](CO)[C@@H](O)[C@H](O)[C@H]7O)nn6)[C@H](O)C(C)(C)[C@@H]5CC[C@]43C)[C@@H]2C1`, the growth was 99.4% (inactive). With `CCN1C(=O)N(CC)C2C1NN=c1s/c(=C\c3ccccc3Br)c(=O)n12` (stereo not given) the growth was 16.3% (inactive). With `Cc1ccc(Nc2nc(-c3ccc(F)cc3)c(C#N)c(=O)n2C)cc1` the growth was 74.3% (inactive). For `N#Cc1c(N2CCOCC2)nc(=S)[nH]c1-c1ccccc1`, the growth was 80% (inactive). In the case of `COc1cccc(/C=C/C(=O)c2cc3c(N)c(C(=O)Nc4ccccc4C)sc3nc2C)c1`, the growth was -65.9% (active). For `COc1ccc(C2=NN(C(C)=O)C(c3ccc(Oc4ccnc5cc(Cl)ccc45)c(OC)c3)C2)cc1` (stereo not given), the growth was 53.2% (inactive). With `CCOC(=O)C/C(=N\Nc1cc(=O)[nH]c2ccc(Cl)cc12)C(=O)OCC` the growth was 95.7% (inactive). With `COC(=O)C1=C(C)NC(C)=C(C(=O)OCC(C)C)C1c1ccccc1[N+](=O)[O-]` (stereo not given) the growth was 42.4% (inactive). `Cc1ccc(S(=O)(=O)n2cc(C3C(Cl)C(=O)N3c3ccc(N4CCOCC4=O)cc3)c3ccccc32)cc1` (stereo not given) was tested, and the growth was 34.2% (inactive). For `CS(=O)(=O)Nc1cncc(-c2ccc3ncnc(Nc4ccc(F)c(Cl)c4)c3c2)c1`, the growth was 28.3% (inactive). `N=C(N)c1ccc(-c2ccc(-c3ccc(F)cc3)s2)s1` was tested, and the growth was -67.2% (active). For `CCN(CC)c1ccc(/C=N/NC(=O)c2ccc(Nc3ccnc(C(F)(F)F)c3)cc2)c(O)c1`, the growth was -25.4% (active).

— PubChem BioAssay (NCI)
